# Measurements taken from PubChem BioAssay AID651789 (National Center for Advancing Translational Sciences (NCATS), 2012).
# Records with an inconclusive call do not appear. A call without a number means that no potency is given here. Active and inactive are the calls of the source. Calls come from the whole dose curve; as a rule, active = well fitted inhibition curve with a large enough effect; inconclusive = small, poorly fitted or top-dose-only effect; inactive = no such curve, though single readings can be large or run the other way.
# Assay: Acumen qHTS Assay for Inhibitors of the mTORC1 Signaling Pathway in WT MEF Cells: Hit Validation; note: nearly all actives have a fitted effect of over 60% in size
# Settings: Acumen imaging; series mostly up to 37.3 µM
# Outline: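 Read-out is immunofluorescent phospho-rpS6 (Ser235/236) normalised to PI-stained cell number, reported as % active cells using a 7.5 nM rapamycin threshold. Cells: WT or Tsc2-/-, p53-/- MEFs, compound-exposed 24 h at 37C; PI count also tracks viability.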
# Potency is the fitted concentration of half-maximal effect.
row,Structure (SMILES),Potency
1,CCN(c1ccccc1)S(=O)(=O)c1ccc(NC(=O)c2nc(S(C)(=O)=O)ncc2Cl)cc1,1.04 µM (active)
2,NC(N)=NC(=O)c1nc(Cl)c(N)nc1N,inactive
3,CCOCc1cc(CN2CCN(c3ccccc3OC)CC2)c(O)c2ncccc12,inactive
4,O=S(=O)(c1cccc2cnccc12)N1CCCNCC1,inactive
5,CCOC(=O)c1c(NC(=O)c2ccc(S(=O)(=O)N(CCOC)CCOC)cc2)sc2c1CC(C)(C)NC2(C)C,3.29 µM (active)
6,COc1ccc(N(Cc2ccccc2)C(=O)c2nc(S(C)(=O)=O)ncc2Cl)cc1,2.07 µM (active)
7,COc1ccc(OC)c(NC(=O)c2nc(S(=O)(=O)Cc3ccc(F)cc3)ncc2Cl)c1,3.29 µM (active)
8,Cc1ccc(NC(=O)c2ccc(CN3CCN(C)CC3)cc2)cc1Nc1nccc(-c2cccnc2)n1,inactive
9,CC(C)S(=O)(=O)c1oc(-c2ccc(F)cc2)nc1S(=O)(=O)c1ccc(F)cc1,0.521 µM (active)
10,COc1ccccc1-c1noc(CSc2nc3ccc(C)cc3[nH]2)n1,inactive
11,CC(C)(C)OC(=O)N1CCC(c2c(C(=O)NCCN3CCC(Cc4ccccc4)CC3)cnn2-c2cccc(Cl)c2)CC1,10.4 µM (active)
12,COc1cc2ncnc(Nc3ccc(F)c(Cl)c3)c2cc1OCCCN1CCOCC1,inactive
13,COc1cccc(C(=O)Nc2ccc(-c3cc(C(F)(F)F)nn3-c3ccccc3)cc2)c1,inactive
14,CCOC(=O)CSc1nc2cc3c(cc2c(=O)n1CCCCCC(=O)NCc1ccc2c(c1)OCO2)OCO3,inactive
15,O=C(NCC(c1cccs1)S(=O)(=O)c1cccs1)c1ccccc1 (stereo not given),inactive
16,CCNC(=O)c1c(NC(=O)c2nc(S(=O)(=O)CC)ncc2Cl)sc2c1CCCC2,0.585 µM (active)
17,Cc1cc(C)c(NC(=O)C2CCN(c3nc4ccccc4n4cccc34)CC2)c(C)c1,inactive
18,CCCC(=O)OC1=CN(Cc2ccccc2)S(=O)(=O)c2ccccc21,3.69 µM (active)
19,CN(CCCNC(=O)c1cc2c(Cl)nc3ccccc3c2s1)Cc1ccccc1,inactive
20,COc1ccc(Cn2c(C(=O)O)c(CNCc3ccc(SC)cc3)c3ccc(OC)cc32)cc1,inactive

row,Structure (SMILES),Potency
1,CC(C)(C)c1ccc(C(=O)Nc2nnc3n2CCS3)cc1,8.26 µM (active)
2,Cc1cc(OCC(=O)Nc2cc(-c3nc4ccccc4[nH]3)ccc2C)ccc1Cl,inactive
3,CCc1ccc(NC(=O)C2CCCN(S(=O)(=O)c3c(C)noc3/C=C/N(C)C)C2)cc1 (stereo not given),2.07 µM (active)
4,CC(C)c1nnc(NC(=O)c2nc(S(=O)(=O)Cc3ccccc3)ncc2Cl)s1,5.21 µM (active)
5,O=C(/C=C/c1ccco1)Nc1ccc(Cl)c(-c2nc3cc(Cl)ccc3o2)c1,inactive
6,Cc1ccccc1Oc1nc2ccccn2c(=O)c1/C=C(\C#N)c1nc2ccccc2[nH]1,inactive
7,O=C(CS(=O)(=O)c1cccc2nsnc12)NCc1ccc(Cl)cc1,inactive
8,COC(=O)c1cc2sc(C)cc2n1Cc1ccccc1,inactive
9,CCN(C(=O)C(NS(=O)(=O)c1ccc(Br)s1)c1ccccc1)c1ccc(C)c(C)c1 (stereo not given),inactive
10,Fc1ccc(Nc2nc3nonc3nc2Nc2cccc(C(F)(F)F)c2)cc1,5.21 µM (active)
11,COc1ccc(OCC(=O)Nc2ccc3nn(-c4ccc(OC)cc4)nc3c2)cc1,inactive
12,CC1C(=O)N2CCCc3cc(S(=O)(=O)Nc4ccc(Br)cc4F)cc1c32 (stereo not given),2.07 µM (active)
13,COc1ccc(NC(=O)CSc2c3c(nc4ccccc24)CCC3)c(OC)c1,inactive
14,CCOc1ccc(S(=O)(=O)Nc2ccc(OC)c(Cl)c2)c2cccnc12,inactive
15,NC(=O)c1ccccc1NC(=O)c1ccc(-c2ccc(Br)cc2)o1,inactive
16,Cc1ccc(C(=O)c2cn(CC(=O)NCc3ccccc3Cl)c3nc(C)ccc3c2=O)cc1,inactive
17,COc1ccc(OC)c(Nc2c3c(nc4ccccc24)CCC3)c1,0.585 µM (active)
18,Cc1cccc(CSc2cn(CC(=O)N3CCCCCC3)c3ccccc23)c1,inactive
19,CCN(CC)CCCNc1sc(S(=O)(=O)c2ccccc2)nc1S(=O)(=O)c1ccc(Cl)cc1,16.5 µM (active)
20,c1ccc(N2CCN(c3ncnc4[nH]ncc34)CC2)cc1,inactive
